# TDP43 rescue – qHTS of TDP-43 Inhibitors; AID 652104, 2013; Potency, µM (doses to about 46.1 µM), for inactives: top-dose growth rescue (activation), most hits filed as activators; 1.8% of 410,000 active; TDP-43 expressing yeast growth rescue, BacTiter-Glo, 24 h; also: % of control where 0% means no effect; nearly all actives have a fitted effect of over 50% in size
#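 Growth rescue of TDP-43-toxic yeast measured as ATP luminescence (BacTiter-Glo). Cells grown to mid-log in raffinose, induced in galactose at OD600=0.02, exposed to compound 24 hr at 30 deg C.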
# Chronic BCR inh – qHTS Assay to Find Inhibitors of Chronic Active B-Cell Receptor Signaling; ABC-DLBCL IkBa-CBG/CBR reporter, luminescence ratio, 4 h; Potency, µM (doses to about 46.1 µM), for inactives: at the top dose activity change, negative = inhibition, most hits filed as inhibitors; 0.05% of 340,000 active; AID 493014, 2011; active = well fitted inhibition curve with a large enough effect in the signal ratio, with a control signal flat, not every such curve was filed as active; inconclusive = small, poorly fitted or top-dose-only effect, or effect the other way, or a change in a side signal; the % refers to the signal ratio;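 also: plate controls were basal doxycycline-induced cells for no effect and cells given 10 µM MG132 for full effect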
#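 Compounds up to 46 uM were incubated four hours with TMD8 cells whose green CBG68 luciferase is fused to IkappaBalpha; red CBR luminescence normalised the signal, and concentration-effect curves were fitted to fusion, red and ratio data.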
# Abeta yeast res – qHTS for compounds that reverse cellular toxicity of Amyloid beta (A-beta) peptide in yeast: Primary Screen. yeast expressing A-beta42, growth rescue, OD600, 48 h; response scale: 0% DMSO, 100% iron-clioquinol control. Potency, µM (top dose mostly 46.1 µM), hits mostly activators. 0.063% of 410,000 active. AID 1347071, 2019; also: nearly all actives have a fitted effect of over 55% in size
#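 Yeast growth medium received pinned compounds, then yeast cells expressing toxic A-beta were added; plates incubated at 30 C for 48 hr. Growth read as absorbance at 600 nm, normalized to DMSO and equimolar FeCl3 plus clioquinol controls.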
# uPA surface inh – qHTS for Inhibitors of Cell Surface uPA Generation; cell surface uPA generation assay, qHTS; AID 540303, 2011; Potency, µM (doses to about 38.3 µM), for inactives: at the top dose activity change, negative = inhibition, actives largely listed as inhibitors; 0.31% of 330,000 active; active = well fitted inhibition curve with a large enough effect; inconclusive = small, poorly fitted or top-dose-only effect; inactive = no such curve, though single readings can be large or run the other way; tested in mouse RAW 264.7 cells; also: % is scaled to controls: 0 for no effect and ±100 for the full control effect; nearly all actives have a fitted effect of over 55% in size
# FUS yeast rescue – qHTS for Suppressors of FUS Proteinopathy: Primary screen using FUS-linked yeast assay. S. cerevisiae FUS-expressing, growth rescue, OD600, 24 h. Potency, µM (highest dose often 76.6 µM), hits mostly activators. 0.24% of 390,000 active;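 also: plate controls were DMSO vehicle for no effect and reference control for full effect; nearly all actives have a fitted effect of over 55% in size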
#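 Cultures pregrown in 2.5% raffinose medium are shifted to minimal medium containing 2% galactose to express toxic FUS. Compounds are tested at several concentrations. After 24hr at 30C, growth is quantified at 600 nm absorbance.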
# aSyn yeast inh – qHTS of alpha-syn Inhibitors; 0.14% of 370,000 active; Yeast expressing alpha-synuclein, growth rescue, BacTiter-Glo, 24 h; Potency, µM (doses to about 46.1 µM), for inactives: at the highest dose growth rescue (activation), most hits filed as activators; also: % of control where 0% means no effect; nearly all actives have a fitted effect of over 65% in size
#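 Galactose-induced alpha-syn yeast (OD600=0.02, raffinose-pregrown) + pinned cpd, 24 hr, 30 deg C; growth by BacTiter-Glo luminescence. Growth restoration scores as activation.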
# Numbers without * were called inactive; i = inactive; ? = inconclusive; / = no result given; [ ] = remark or other dose. A selection: hits, their analogues and other compounds. The true share with any hit is near 2.3%. Unless noted, calls follow the shape of the dose curve; as a rule, active = well fitted curve in the direction sought with a large enough effect; inconclusive = small, poorly fitted or top-dose-only effect, or another doubt; inactive = no such curve, though single readings can be large; an effect the other way counts as inactive or inconclusive. Potency is read from the fitted curve at half-maximal effect.
SMILES,TDP43 rescue,Chronic BCR inh,Abeta yeast res,uPA surface inh,FUS yeast rescue,aSyn yeast inh
COc1cccc(OC)c1C(=O)Nc1cccc(-c2cn3ccsc3n2)c1,8.9%,/,i,/,i,/
N#Cc1ccc(C(=O)N2CCN(S(=O)(=O)c3ccc(Cl)s3)CC2)cc1,8.9%,0.8%,i,-9.6%,i,-6.7%
O=C(CSc1cccc2cccnc12)Nc1ccc(S(=O)(=O)N2CCOCC2)cc1,-0.2%,?,i,-1.7%,i,-0.5%
Cc1ccccc1C(=O)Nc1cccc(C(=O)OCc2cc(=O)n3ccsc3n2)c1,3.4%,/,i,/,i,/
COc1ccccc1-c1nc(-c2ccncc2)no1,11.2µM*,?,i,-2.2%,i,/
CC(=O)NCCN1C(=O)C2C3c4ccccc4C(c4ccccc43)C2C1=O (stereo unspecified),-6.4%,19.9%,i,0.3%,i,1.6%
CCOc1cc(OCC)cc(C(=O)NC(=S)Nc2cccc(C(F)(F)F)c2)c1,8.7%,9.9%,i,1.8%,/,-20.9%
C#CCOCCOCCOCCNc1nc(N2CCOCC2)nc(N2CCN(C(=O)[C@H](CC(N)=O)n3cc([C@@H](N)C(C)C)nn3)CC2)n1,9.5%,2.1%,i,-4.5%,i,-0.6%
Cc1cccc(Cc2cnc(N3C(=N)SC(C)C3=O)s2)c1 (stereo unspecified),22.4µM*,?,?,4.9%,i,10µM*
O=C(c1ccccc1)N1CCN=C1SCc1ccc([N+](=O)[O-])cc1,10µM*,-1.3%,i,-11.8%,i,2.1%
O=C(Cc1ccccc1)Nc1nccs1,14.1%,0.7%,i,12.4%,i,0.6%
Nc1ccccc1SCC(O)Cn1ccc2ccccc21 (stereo unspecified),17.8µM*,?,i,-3.6%,i,?
Cc1cc(C)c(S(=O)(=O)NC2CC3CCC2C3)c(C)c1 (stereo unspecified),12.6µM*,7.3%,i,2.3%,i,-13.0%
N#Cc1ccccc1OCC(=O)Nc1ccc2c(c1)OCCO2,?,-0.4%,i,-3.1%,/,2.7%
O=c1cc(CSc2n[nH]c(-c3ccncc3)n2)nc2sccn12,-10.6%,-2.7%,i,2.1%,i,5.6%
Cc1ccc(OCC(=O)N(Cc2ccc(Cl)cc2)Cc2ccco2)cc1C,9.6%,/,i,/,i,/
COc1cccc(N(CC(=O)NCCN2CCOCC2)S(=O)(=O)c2ccccc2)c1,-10.6%,7.6%,i,1.4%,i,-9.5%
COc1ccccc1N1CCN(C(=O)c2ccc(CS(=O)c3ccccc3C)o2)CC1 (stereo unspecified),-2.7%,/,i,/,i,/
Cc1cc(OC(C)C(=O)N2CCC(c3nc4ccccc4o3)CC2)ccc1Cl (stereo unspecified),25.1µM*,/,i,/,?,/
C[C@@H]1CN([C@@H](C)CO)C(=O)c2cc(C#Cc3ccccc3)cnc2O[C@H]1CN(C)C(=O)c1ccccc1F,11.2%,/,i,/,i,0.0%
COc1ccc(NC(=O)CSCC(=O)Nc2ccc(S(=O)(=O)N3CCCCC3)cc2)cc1,7.3%,-1.5%,i,-4.4%,i,1.8%
O=C(CN(c1ccccc1)S(=O)(=O)c1ccccc1[N+](=O)[O-])Nc1ccccc1C(=O)N1CCOCC1,-22.0%,?,i,-5.2%,i,5.6%
Cc1cccc(N2CCN(C3=NC(=O)C(=C4CCCCC4)S3)CC2)c1,7.08µM*,-0.8%,i,0.8%,i,/
Cc1ccc(CNC(=O)CSc2nnc(C)c3c(C)n(-c4ccccc4)nc23)cc1,6.4%,/,i,/,i,/
S=C(NCc1ccccc1)NCc1cccc(Cl)c1,29.2%,-2.1%,14.1µM*,0.0%,i,2.6%
SMILES,TDP43 rescue,Chronic BCR inh,Abeta yeast res,uPA surface inh,FUS yeast rescue,aSyn yeast inh
O=C(NCC1CCCO1)c1cc2c([nH]c3ccccc32)c(-c2cccc(Br)c2)n1 (stereo unspecified),10µM*,?,i,?,?,15.7%
COc1ccc(N2CCN(CC(O)COc3ccc(C(C)(C)C)cc3)CC2)cc1 (stereo unspecified),12.6µM*,/,i,/,i,/
CN(C)CCNC(=O)C(=O)Nc1ccc2c(c1)N(S(=O)(=O)c1cccs1)CCC2,18.9%,?,i,4.47µM*,i,-5.6%
CCCN(CC(=O)Nc1cc(Cl)cc(Cl)c1)CC(=O)Nc1ccc(F)c(F)c1F,28.2µM*,?,?,-0.5%,i,2.8%
CN(CCCN1CCCCC1)C(=O)c1cc(COc2ccc(F)cc2F)on1,-24.2%,0.3%,i,-11.3%,/,-3.6%
Oc1ccc(N=Nc2ccccc2)o1,?,?,i,6.31µM*,i,-49.4%
CC(=O)Nc1cc(C(=O)NCc2ccco2)ccc1Sc1ccc(Cl)cc1,0.2%,-0.1%,i,-7.8%,i,-1.8%
Cc1ccc(CNc2nc(-c3cccnc3)nc3ccccc23)cc1,-11.1%,?,i,5.2%,i,-2.3%
O=C(Nc1nccs1)C1(c2ccc(Cl)cc2)CC1,18.6%,5.6%,i,3.6%,i,-0.7%
Cc1nc2ccc(NS(=O)(=O)c3ccc(F)c(F)c3F)cc2s1,20µM*,0.8%,i,-8.8%,i,?
Cc1sc2ncnc(N3CCN(S(=O)(=O)c4ccccc4)CC3)c2c1C,17.8µM*,1.8%,i,-2.7%,/,-3.2%
Cc1cc(C(=O)CSc2nncs2)c(C)n1Cc1ccco1,19.7%,17.6%,i,-11.6%,i,0.8%
Cc1cccc(Nc2nc3ccccc3s2)c1C,11.2µM*,?,?,-11.5%,i,-7.1%
CC1CCCC(C)N1S(=O)(=O)c1ccc(NC(=O)CNCC2CCCO2)cc1 (stereo unspecified),-25.9%,?,?,-18.5%,i,2.2%
CCOc1ccc(N(CC(=O)Nc2ccccc2OC)S(=O)(=O)c2ccccc2)cc1,6.0%,15.8µM*,i,?,i,0.4%
N#C/C(=C\c1ccc(O)c(O)c1)C(=O)c1ccc(O)c(O)c1,17.8%,0.2%,i,3.98µM*,i,-3.2%
O=C(CCc1nc2ccccc2c(=O)[nH]1)OCc1cccc(C(F)(F)F)c1,16.9%,-0.8%,i,-3.7%,/,8.4%
CCn1c(=O)cc(SCC(=O)Nc2cccc(SC)c2)c2ccccc21,-2.6%,-25.1%,i,12.2%,i,-13.0%
COc1ccc(Cc2c(-c3ccco3)nc3ccc(Br)cn23)c(C)c1,4.47µM*,/,i,/,i,?
O/N=C/c1ccn(-c2ccc(Br)cc2)c1,14.1µM*,?,i,-15.9%,i,-5.6%
Cc1nc(N2CCOCC2)c2c3c(sc2n1)CCC3,15.0%,2.2%,i,-3.2%,i,12.7%
O=C(CSc1nnnn1-c1ccccc1)NC1CCCc2ccccc21 (stereo unspecified),11.2µM*,?,?,14.0%,i,5.8%
O=C(COCc1cc(-c2cccs2)on1)Nc1cc(C(F)(F)F)ccc1Cl,3.7%,/,i,/,i,/
S=C(Nc1ccccc1)N1CCc2ccccc21,12.6µM*,?,?,-12.6%,i,0.8%

# Screening results: PubChem BioAssay, National Center for Advancing Translational Sciences (NCATS)
